From PubChem BioAssay AID1745848 (National Center for Advancing Translational Sciences (NCATS), 2022) come the findings set out here.

Each structure is given as a SMILES string. About 940 (45%) of roughly 2,100 compounds were called active. Roughly 48% stayed inconclusive and do not appear here. Calls follow the shape of the dose curve; as a rule, active = well fitted inhibition curve with a large enough effect; inconclusive = small, poorly fitted or top-dose-only effect; inactive = no such curve, though single readings can be large or run the other way. So high a share suggests a set chosen from earlier hits. Some of the results follow.
Potency is read from the fitted curve at half-maximal effect.

The test is described as follows: Confirmatory qHTS for Inhibitors of ATXN expression. Also: nearly all actives have a fitted effect of over 65% in size. The following applies: ATXN2-luciferase reporter cells, luminescence, 24 h; series mostly up to 11.5 µM. The text has this: PI: Daniel Scoles Ph.D. University of Utah School of Medicine, Salt Lake City, Utah MLPCN Grant: NS073009 Spinocerebellar ataxia type 2 (SCA2) is a multisystem neurodegenerative disease caused by a dominantly acting mutation leading to expansion of a polyQ domain in the ataxin-2 protein (ATXN2). SCA2 patients develop progressive ataxia and later lose function in other neuronal systems. Prominent parkinsonian signs develop in some patients. Like many neurodegenerative disorders, no symptomatic or disease-modifying treatments are known. The primary objective of the proposed research is to identify compounds inhibiting ATXN2 expression and to test them for efficacy in SCA2 mouse models. We have developed a cell-based assay paired with an in vivo mouse model using identical luciferase expression constructs. This approach takes advantage of an ATXN2-luciferase transgene, with the luciferase gene flanked by the upstream and downstream portions of the ATXN2 gene. Here we describe a 5-7 dose quantitative high thoroughput screen (qHTS) for compounds lowering ATXN2 expression. We screened the NIH Molecular Libraries Small Molecule Repository (MLSMR) and NCGC's mechanistically annotated (MIPE) and drug repurposing (NPC) collections of compounds for lowering expression of an ATXN2-luciferase reporter in HEK-293 cells. The assay is a multiplexed cell viability assay to ensure target reduction in the absence of cytotoxicity. Secondary qHTS assays included a CMV-luciferase reporter expressed in HEK-293 cells as well as a biochemical assay using recombinant luciferase to detect inhibitors of the reporter enzyme. Compounds that inhibit ATXN2 expression but is not cytotoxic were selected for confirmatory and secondary screens.
PROTOCOL TABLE (as described by Inglese J, Shamu CE and Guy RK. 2007) SEQUENCE No. (e.g., 1, 2, 3, etc.); PARAMETER (e.g., Cells, Incubation, Reagent, etc.); VALUE; DESCRIPTION. 1; Cells; 4 uL; white, solid bottom, 1536-well Greiner assay plate. 2; Incubation; 2 hr; 37 degree C in 5% humidified CO2. 3; Compounds; 23 nL; Kalypsis pintool (Wako USA) equipped with a 1536-well pin head. 4; Incubation; 24 hr; 37 degree C in 5% humidified CO2. 5; Reagent; 1 uL; Gly-Phe-7-Amino-4-trifluoromethylcoumarin. 6; Incubation; 30 min; 37 degree C in 5% humidified CO2. 7; Detection; Fluorescence; ViewLux plate reader (PerkinElmer). 8; Reagent; 3 uL; SteadyGlo luciferase solution (Promega). 9; Incubation; 5 min; room temperature. 10; Detection; Luminescence; ViewLux plate reader (PerkinElmer). NOTES (numbers refer to Sequence numbers above) 1. […] expressing ATXN2-luciferase reporter were suspended in phenol-red free DMEM and dispensed in assay plates using a Multidrop Combi dispenser (Thermo Fisher Scientific). Wells containing medium only were plated on each plate, and values were used to normalize (100% inhibition) in the luciferase and CellTiter-Fluor assays. 2. Assay plates were incubated. Evaporation was prevented by covering assay plates with metal lids containing holes to allow gas diffusion. 3. Compounds were added in a dose response manner with the final concentrations of 57, 11.4, 2.28, 0.46, 0.091, 0.018, 0.0037 uM. Vehicle-only plates, with DMSO being pin-transferred to columns 5-48, were inserted uniformly at the beginning and the end of each library to monitor and record any shifts in assay performance. 5. 125 uM Gly-Phe-7-Amino-4-trifluoromethylcoumarin (MP Biomedicals) working concentration was used at a final concentration of 25 uM. 7. To assess cell viability; the assay plates were read using the ViewLux high-throughput CCD imager (PerkinElmer), wherein single end-point fluorescence measurement was acquired (excitation 405/10; emission 540/25 nm). 8. Detection reagent SteadyGlo Luciferase (Promega) was added to the assay plate. 10. Luminescence is then measured on the ViewLux imager equipped with a clear emission filter using a 2 sec exposure. […]
For `CCOc1cc(/C=N/Nc2cc(C)nc(-n3nc(C)cc3C)n2)ccc1O`, the Potency was 0.708 µM (active).
On to `NS(=O)(=O)c1ccc(CCNC(=O)COC(=O)/C=C/c2cc(Br)ccc2F)cc1`, for which the Potency result is “inactive”.
The same measure for `COC1=C(c2ccccc2)C(=O)c2ccccc2C1=O`: “inactive”; for `Cc1nnc(SCC(N)=O)n1CC1CCCO1` (stereo unspecified): “inactive”.
Consider `Cc1cc(C)c2nc(N(CCCN(C)C)C(=O)c3ccc4c(c3)OCCO4)sc2c1`, for which the Potency is 28.2 µM (active).
Take `O=C(c1ccco1)N1CCN(c2ncnc3scc(-c4cccs4)c23)CC1`: the Potency result is “inactive”.
As to `O=C(CN1CCCC1)N/N=C/c1c(O)ccc2ccccc12`, the Potency is 1.78 µM (active).
For the compound `CCOC(=O)c1c(NC(=O)/C=C/C(=O)O)sc(C)c1-c1ccc(Cl)cc1`, the Potency was 25.1 µM (active).
Regarding `CCCCn1c(/C=N/Nc2nc3ccccc3[nH]2)nc2ccccc21`, the Potency result was “inactive”.
With `Cc1c(C(=O)NCc2ccc(Cl)c(Cl)c2)sc(=O)n1Cc1ccc(S(C)(=O)=O)cc1`, the Potency result is “inactive”.
Take `O=C(NCc1ccccc1C(F)(F)F)c1cccc2c1C(=O)c1ccc(N3CCC(N4CCCCC4)CC3)cc1S2(=O)=O`: the Potency is 3.16 µM (active).
Take `CC(=O)NC(c1cc(Cl)c2cccnc2c1O)C(C)C` (stereo unspecified): the Potency was 0.794 µM (active).
For the compound `N#C/C(=C\c1cccc([N+](=O)[O-])c1)C(=O)NCc1ccc(Cl)cc1`, the Potency is 3.16 µM (active).
The same measure for `COc1ccc(C(=O)N/N=C/c2cc(Br)ccc2O)cc1OC`: 3.16 µM (active); for `CCN(CC)c1ccc(/C=N/NC(=O)c2cccc(S(=O)(=O)N3CCOCC3)c2)c(O)c1`: 0.891 µM (active).
As for `Nc1ccc2c(c1)OC1(CCCC1)O2`, the Potency is 0.316 µM (active).
As for `COc1cccc(/C=N/NC(=O)CSc2ccccc2C)c1O`, the Potency was 12.6 µM (active).
In the case of `O=C(Cn1cnc([N+](=O)[O-])c1)Nc1cc(Oc2ccc(Cl)cc2Cl)cc([N+](=O)[O-])c1`, the Potency was 2.82 µM (active).
With `Cc1cccc(NC(=O)c2cc(-c3ccccn3)nc3ccccc23)c1C`, the Potency was 17.8 µM (active).
With `Cc1cc2c(c(/C=C/C(=O)c3ccccc3)c1)OC1(C=C2)Oc2ccccc2C(=O)N1C` (stereo unspecified), the Potency is 25.1 µM (active).
The result for `O=C(NC(Nc1ncc(S(=O)(=O)c2ccc([N+](=O)[O-])cc2)s1)(C(F)(F)F)C(F)(F)F)c1ccc(Cl)cc1` reads 3.55 µM (active).
With `O=C1c2ccccc2NC(c2ccc(-c3cccc([N+](=O)[O-])c3)o2)N1O` (stereo unspecified), the Potency is 15.8 µM (active).
Take `COc1ccc(-c2cc(CNc3nc(NC(C)C)nc4cc(-c5ccccc5)sc34)on2)cc1`: the Potency was 11.2 µM (active).
The same measure for `CCCC(=O)NC(c1ccc(C)cc1)c1ccc2cccnc2c1O` (stereo unspecified): 1.58 µM (active); for `COC(=O)C(Cc1ccc(O)cc1)NC(=O)C(C)Oc1ccccc1` (stereo unspecified): “inactive”.
`Cc1cc(=O)[nH]c(N=N/C(=N/Nc2ccccc2C)c2ccccc2)n1`: the Potency was 1.58 µM (active).
Regarding `COc1cccc(/C=N/Nc2ncnc3c2ncn3Cc2ccccc2)c1O`, the Potency is 0.708 µM (active).
Consider `Cc1csc(NC(=O)COCC(=O)O)c1-c1nc2ccccc2s1`, for which the Potency was 15.8 µM (active).
On to `Cc1onc(-c2ccccc2)c1C(=O)Nc1ccc(S(=O)(=O)NC(C)(C)C)cc1`, for which the Potency entry is “inactive”.
For the compound `COc1ccccc1NC(=S)NC(=O)c1ccc(Cn2cc(Br)cn2)cc1`, the Potency result is “inactive”.
Consider `Cc1cccc(OCCCC(=O)Nc2nccs2)c1`, for which the Potency was 3.16 µM (active).
The same measure for `COc1cc2c3nnc(-c4ccc(F)cc4)c-3cn(Cc3ccc(F)cc3)c2cc1OC`: 2.82 µM (active); for `N#Cc1c(N)n(C2OC(CO)C(O)C2O)c2ncnc(N)c12` (stereo unspecified): 0.398 µM (active).
The result for `CCc1ccc(N(CC)C(=O)c2ccc3c(Cl)c4c(nc3c2)CCC4)cc1` reads 3.55 µM (active); that for `O=C(NNC(=O)c1cnccn1)c1ccc(Cl)c(Cl)c1`, 15.8 µM (active); that for `O=S(=O)(c1ccc(Cl)cc1)N1CCN(Cc2ccc(O)c3ncccc23)CC1`, 3.55 µM (active).
For `CC(C)C1C(=O)N(Cc2cn(CCC3OCCO3)nn2)CCS(=O)(=O)N1Cc1ccc(-c2ccc(Cl)cc2)cc1` (stereo unspecified), the Potency was 31.6 µM (active).
Turning to `CCOC(=O)c1c(NC(=O)COC(=O)CNC(=O)c2ccco2)sc(C)c1C`, the Potency is 2.51 µM (active).
The result for `Cc1ccc(C(NC(=O)C2CCN(Cc3ccc(Cl)c(Cl)c3)CC2)c2ccccn2)cc1` (stereo unspecified) reads 28.2 µM (active).
For the compound `Oc1c(C(Nc2ccccn2)c2cccnc2)cc(Cl)c2cccnc12` (stereo unspecified), the Potency is 12.6 µM (active).
`Cn1c(/C=C/c2ccc(Cl)cc2Cl)c([N+](=O)[O-])c(=O)n(C)c1=O`: the Potency was 11.2 µM (active).
`Cc1ccccc1C(=O)N1CCN(c2ccc(NC(=O)c3ccco3)cc2Cl)CC1`: the Potency is 17.8 µM (active).
With `Cc1cc(C)c2nc(N3CCCC(C(=O)N4CCN(c5ncccn5)CC4)C3)sc2c1` (stereo unspecified), the Potency is 3.16 µM (active).
For `O=C(CN1C(=O)c2ccccc2S1(=O)=O)c1ccc(O)c(O)c1`, the Potency entry is “inactive”.
For the compound `COc1ccc(C(=O)Nc2nc(-c3ccc(S(=O)(=O)N4CCOCC4)cc3)cs2)cc1`, the Potency was 1.78 µM (active).
For `Cc1ccc2sc(N(CCCN(C)C)C(=O)c3ccc(S(=O)(=O)N4CCCCCC4)cc3)nc2c1C`, the Potency was 28.2 µM (active).
